# Data as given in PubChem BioAssay (NCATS).
# Results filed as inconclusive are left out. Active and inactive are the calls of the source. The call rests on the fitted dose curve; in most records, active means well fitted cell-killing curve with a large enough effect; inconclusive means small, poorly fitted or top-dose-only effect, or effect the other way; inactive means no such curve, though single readings can be large or run the other way.
# Experiment: Quantitative High-Throughput drug screen in 47 multiple myeloma cell lines against the NCATS MIPE library collection: VP6_DJ cell viability assay (AID 1919867); further: nearly all actives have a fitted effect of over 40% in size
# Details: ATP luminescence, 48 h; series mostly up to 45.8 µM
# Procedure, shortened: (§1)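 500 cells/well per myeloma line exposed to pinned MIPE 4.0 compounds for 48 h at 37 °C, 5% CO2. Viability read as ATP by CellTiter-Glo luminescence, normalised to DMSO-only (100%) and media-only (0%) wells.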
# Potency means the concentration at half of the fitted maximal effect.
row,Structure (SMILES),Potency
1,C[C@]12CC[C@H]3[C@@H](CCC4=CC(=O)CC[C@@]43C)[C@H]1CC[C@H]2OC(=O)CCC1CCCC1,inactive
2,Cc1c(C(=O)c2cccc3ccccc23)c2cccc3c2n1[C@H](CN1CCOCC1)CO3,inactive
3,CC(O)=C(C#N)C(=O)Nc1cc(Br)ccc1Br,2960 nM (active)
4,CN(C)NC(=O)CCC(=O)O,16600 nM (active)
5,COc1ccc(C(=O)c2c(C)n(CCN3CCOCC3)c3cc(I)ccc23)cc1,6620 nM (active)
6,O=C(Nc1ccncc1)C(=O)c1cn(Cc2ccc(Cl)cc2)c2ccccc12,23.5 nM (active)

# Experiment: Quantitative High-Throughput drug screen in 47 multiple myeloma cell lines against the NCATS MIPE library collection: UTMC2_PLB cell viability assay (AID 1919868); further: nearly all actives have a fitted effect of over 55% in size
# Details: CellTiter-Glo ATP luminescence, 48 h; viability (% of DMSO control): at 45.8 µM (top of the series)
# Procedure, shortened: as §1
row,Structure (SMILES),Potency
1,O=C1C=CC[C@@H]2[C@H]3CCCN4CCC[C@@H](CN12)[C@@H]34,inactive
2,CCOC(=O)c1c(C(C#N)=CN)c2ccc(Cl)c(Cl)c2n1C,inactive
3,CC(C)N[C@@H]1CCn2c(=O)[nH]c3cccc(c32)[C@@H]1O,10500 nM (active)
4,Cc1c(N)nc([C@H](CC(N)=O)NC[C@@H](N)C(N)=O)nc1C(=O)N[C@H](C(=O)N[C@@H](C)[C@H](O)[C@@H](C)C(=O)N[C@@H](C(=O)NCCc1nc(-c2nc(C(=O)NCCC[S+](C)C)cs2)cs1)[C@@H](C)O)C(O[C@H]1O[C@H](CO)[C@H](O)[C@@H](O)[C@@H]1O[C@H]1O[C@H](CO)[C@@H](O)[C@H](OC(N)=O)[C@H]1O)c1cnc[nH]1 (stereo not given in full),209 nM (active)
5,Cc1ccccc1-n1c(Cn2ncc3c(N)ncnc32)nc2cccc(C)c2c1=O,74.3 nM (active)
6,CC[C@H]1C=CC=CC[C@@H](C)[C@H](O)[C@@](C)(O)C(=O)[C@@H](C)[C@H](O)[C@@H](C)C(=O)[C@@H](C)[C@H](O)[C@@H](C)C=CC(=O)O[C@@H]2[C@@H](C)[C@H](CC1)O[C@]1(CC[C@H](C)[C@H](C[C@@H](C)O)O1)[C@H]2C,1 nM (active)
7,O=C1CCC[C@@H]2[C@H]3CCCN4CCC[C@@H](CN12)[C@@H]34,inactive
8,O=[N+]([O-])c1ncc[nH]1,inactive
9,CN[C@@H]1Cc2cccc3[nH]c(=O)n(c23)C1,inactive
10,CCOP(=O)(OCC)C(C)NC(=O)N(CCCl)N=O (stereo not given),inactive
11,COC[C@H]1OC(=O)c2coc3c2[C@@]1(C)C1=C(C3=O)[C@@H]2CC[C@H](O)[C@@]2(C)C[C@@H]1OC(C)=O,296 nM (active)
12,CN(C)NC(=O)CCC(=O)O,37.2 nM (active)
13,O=C(Nc1ccncc1)C(=O)c1cn(Cc2ccc(Cl)cc2)c2ccccc12,13.2 nM (active)
14,CC(=O)Nc1ccc(OC[C@](C)(O)C(=O)Nc2ccc([N+](=O)[O-])c(C(F)(F)F)c2)cc1,inactive
